# Compound activity from PubChem.
# NPC1 prom act = qHTS Assay for NPC1 Promoter Activators. AID 485313, 2010. Potency, µM (titrated, usually from 9.22 µM), for inactives: top-dose activation, usual class: activators. Huh7 NPC1 promoter luciferase reporter, 24 h. 320,000 compounds, 2.4% hits; also: % of control where 0% means no effect; nearly all actives have a fitted effect of over 60% in size
#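 Luminescence from an NPC1 promoter-driven luciferase reporter in stably transfected Huh7 cells was measured after 24 h compound treatment at 37 °C, followed by 10 min ambient incubation with luciferase detection reagent.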
# Rab9 promoter act = qHTS Assay for Rab9 Promoter Activators | Huh7 Rab9 promoter-luciferase reporter, luminescence, 24 h | Potency, µM (doses to about 9.22 µM), for inactives: top-dose activation, negative = inhibition, hits mostly activators | 320,000 compounds, 2.8% hits | AID 485297, 2010; also: % of control where 0% means no effect; nearly all actives have a fitted effect of over 60% in size
#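 Measured in stably transfected Huh7 cells bearing a Rab9 promoter–luciferase construct: 24 h compound treatment at 37 °C, followed by luminescence detection.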
# SMN2 splice enh = qHTS Assay for Enhancers of SMN2 Splice Variant Expression; HEK293 SMN2-luciferase splicing reporter, luminescence, 30-36 h; Potency, µM (highest dose often 46.1 µM), for the others: at the top dose activity change, positive = activation, hits mostly activators; 210,000 compounds, 2.8% hits; AID 1458, 2008; also: % of control where 0% means no effect; nearly all actives have a fitted effect of over 55% in size
#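 HEK293 cells carry an SMN2 […]–luciferase reporter in which exon 7 inclusion puts luciferase in frame. Cells were plated 10-12 h before compound addition, then incubated 30-36 h at 37C. ONE-Glo luminescence was read; sodium butyrate at 4.5 mM final served as control.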
# FLuc counter = qHTS profiling assay for firefly luciferase inhibitor/activator using purifed enzyme and Km concentrations of substrates (counterscreen for miR-21 project). purified FLuc, Km substrates, luminescence inhibition. Potency, µM (titrated, usually from 57.5 µM), for inactives: at the top dose activity change, negative = inhibition, hits mostly inhibitors. 360,000 compounds, 6.9% hits. AID 588342, 2011;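 also: plate controls were vehicle for no effect and reference inhibitor for full effect; nearly all actives have a fitted effect of over 55% in size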
# Target sequence (P08659 whole entry, looked up): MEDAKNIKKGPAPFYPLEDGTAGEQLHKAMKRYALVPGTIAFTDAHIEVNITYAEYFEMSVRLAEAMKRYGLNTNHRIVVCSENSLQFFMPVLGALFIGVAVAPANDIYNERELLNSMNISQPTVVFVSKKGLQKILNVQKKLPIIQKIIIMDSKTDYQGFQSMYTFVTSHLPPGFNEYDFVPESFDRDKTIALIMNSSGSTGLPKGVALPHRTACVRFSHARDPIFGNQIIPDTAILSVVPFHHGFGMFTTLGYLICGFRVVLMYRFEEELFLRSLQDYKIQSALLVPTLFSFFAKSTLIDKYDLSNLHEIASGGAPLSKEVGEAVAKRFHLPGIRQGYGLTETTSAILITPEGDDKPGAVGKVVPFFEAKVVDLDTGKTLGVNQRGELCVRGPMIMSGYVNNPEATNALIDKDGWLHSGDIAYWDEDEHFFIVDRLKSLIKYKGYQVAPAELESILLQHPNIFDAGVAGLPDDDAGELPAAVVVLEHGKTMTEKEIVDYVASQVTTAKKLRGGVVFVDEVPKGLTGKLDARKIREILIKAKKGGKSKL
#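 Biochemical qHTS of compounds, final roughly 60 µM downward over six points, against 10 nM purified firefly luciferase using Km concentrations of substrates (10 uM D-luciferin, 10 uM ATP) in Tris acetate pH 7.5 buffer; luminescence output.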
# ELG1 genotoxic = qHTS screen for small molecules that induce genotoxicity in human embryonic kidney (HEK293T) cells expressing luciferase-tagged ELG1. HEK293T ELG1-luciferase reporter, luminescence, 16 h. Potency, µM (top dose mostly 46 µM), for the others: at the top dose activity change, positive = activation, most hits filed as activators. 330,000 compounds, 1.3% hits. AID 504466, 2011; also: % of control where 0% means no effect; nearly all actives have a fitted effect of over 60% in size
#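 Genotoxicity was scored as increased ELG1-luciferase reporter signal, measured by ONE-Glo luminescence (30 min, room temperature). Compound or vehicle exposure of the HEK293T reporter cells lasted 16 hr at 37°C.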
# Numbers without * were called inactive; u = inconclusive; x = not tested or not shown; [ ] = remark or other dose. An excerpt weighted towards active compounds, which were near 7.4% of everything screened. Calls follow the shape of the dose curve; as a rule, active = well fitted curve in the direction sought with a large enough effect; inconclusive = small, poorly fitted or top-dose-only effect, or another doubt; inactive = no such curve, though single readings can be large; an effect the other way counts as inactive or inconclusive. Potency is read from the fitted curve at half-maximal effect.
SMILES,NPC1 prom act,Rab9 promoter act,SMN2 splice enh,FLuc counter,ELG1 genotoxic
Cc1cc(=O)[nH]c(N/N=C/c2ccc(C)o2)n1,0%,-11%,-16%,-5%,5%
CCc1nnc(NC(=O)c2sc3nc4c(cc3c2N)CCCCCC4)s1,u,2.8µM*,13µM*,4.8µM*,u
Cc1cc(NC(=O)c2ccc3c(c2)OCO3)ccc1NC(=O)c1ccco1,12%,12%,17%,21µM*,3%
Cc1nc(NC(=S)NC(=O)c2ccccc2)sc1C,4µM*,3.2µM*,x,u,u
Cc1ccc(-c2csc(NC(=O)c3c(C)noc3C)n2)cc1,13%,12%,x,x,-1%
Cc1cccc(NC(=S)NNC(=O)c2csc3c2CCC(C)C3)c1 (centres undefined),16%,u,19%,12µM*,25%
Nc1c(O)ccc2c1C(=O)c1ccccc1C2=O,14%,2%,29%,17µM*,10%
C=CCc1c(C)nc(-c2ccccc2)nc1N/N=C/c1ccncc1,14%,28%,26%,6µM*,-5%
Cc1c(C(=O)OCCOc2ccccc2)[nH]c2c1C(=O)CC(c1ccccc1)C2 (centres undefined),x,x,-19%,4%,x
Cc1ccc(Nc2cc(C)c3ccc(O)cc3n2)cc1C,3%,1%,x,17µM*,13%
COc1ccc2c(Cl)c(C(=O)N/N=C/c3ccc4c(c3)OCO4)sc2c1,0%,7%,-2%,-10%,4%
O=C(N/N=C/c1cccc(NC(=O)c2ccc(Cl)cc2)c1)c1ccc(O)cc1,2.5µM*,4µM*,x,1.3µM*,-2%
CC(=O)Nc1ccc(S(=O)(=O)Nc2nc3cc4c(cc3nc2Cl)OCCO4)cc1,0%,-4%,x,19µM*,2%
COc1ccc(NC(=O)c2oc3ccc4c(c3c2C)C(=O)CC(C)(C)O4)cc1OC,x,x,x,0.43µM*,x
O=C(Nc1ncccc1O)c1ccc2c(c1)OCO2,4µM*,3.5µM*,x,u,u
COc1ccc(C(=O)Nc2cc(C(C)C)c(O)c(S(=O)(=O)c3ccc(OC)cc3)c2C)cc1,x,x,16µM*,u,x
O=C(NC(=S)Nc1ccc2c(c1)C(=O)c1ccccc1C2=O)c1ccc(F)cc1,u,u,11µM*,17µM*,u
Cn1cccc1C(=O)OCc1cc(-c2ccco2)on1,3.5µM*,3.2µM*,x,24µM*,u
O=C(O)c1cncc(C(=O)O)c1,x,x,-8%[9.22 µM],x,x
Fc1ccc(CSc2nc3ccccc3[nH]2)cc1,2.8µM*,1.4µM*,11µM*,4.8µM*,u
COCCCNC(=O)Cn1c(=O)n(-c2ccc(C)cc2)c(=O)c2c1c1cc(C)ccc1n2C,x,x,x,4%,x
Cc1ccc(Cl)cc1NC(=O)c1ccc2nc(CCc3ccccc3)oc2c1,x,x,x,-11%,x
COc1cc(/C=N/N=C2/C(=O)Nc3ccccc32)cc(OC)c1O,-1%,-1%,20%,17µM*,2%
O=C(NCc1ccco1)c1cc(-c2cccnc2)nc2ccccc12,-5%,-8%,-7%,-5%,-2%
COc1ccc(C2=CC(=O)C=CC2=O)cc1,-2%,-3%,x,8.5µM*,0%
SMILES,NPC1 prom act,Rab9 promoter act,SMN2 splice enh,FLuc counter,ELG1 genotoxic
COCC(C)Nc1ncnc2c1cnn2-c1cccc(Cl)c1 (centres undefined),x,x,x,13µM*,x
Cc1ccnc(NC(=O)c2cc3ccccc3oc2=O)c1,1.6µM*,1.1µM*,11µM*,0.85µM*,u
CSc1nnc2c(n1)c(C)nn2-c1cccc(C)c1,3%,-5%,14%,13µM*,1%
CC1CCCCN1C(=O)CSc1ccc(-c2ccc(F)cc2)nn1 (centres undefined),17%,27%,24%,u,21%
Cc1coc(C)c1C(=O)Nc1ccc2ccccc2c1,3.5µM*,2.8µM*,x,11µM*,u
O=C(O)[C@@H]1[C@@H]2C[C@@H]3[C@@H](OC(=O)[C@@H]31)[C@H]2Br,x,x,-10%[9.22 µM],x,x
Cc1ccccc1Cn1nnc(-c2ccc(F)cc2)n1,1%,1%,x,-13%,3%
Cn1nnc2c(NCc3ccco3)nccc21,-2%,1%,-6%,2%,2%
COc1ccc(CC(=O)Nc2nn(C)c3nc4c(C)cccc4cc23)cc1,3%,1%,x,-3%,0%
CC(C)Cc1nnc(NC(=O)c2ccc3c(c2)OCCO3)s1,2µM*,0.63µM*,x,1.9µM*,u
CCSc1nc2ccccc2[nH]1,6%,-9%,15%,-8%,-7%
Cc1ccc(OCCCCn2cnc3ccccc32)cc1,0%,0%,-70%,u,20%
Cc1ccc(NNS(=O)(=O)c2ccc(C)cc2)cc1,1%,-1%,-13%,21µM*,2%
CNC(=O)Cn1nc(C)c2ccccc2c1=O,2%,4.5µM*,17%,-1%,0%
Cc1cc(C)cc(OCC(=O)NNC(=O)CN2C(=O)c3ccccc3C2=O)c1,-3%,-1%,-13%,4%,3%
COc1ccc(C(=O)N=c2sc3c(C)ccc(OC)c3n2C)cc1,u,u,4µM*,0.6µM*,0.46µM*
CC(C)CNC(=S)NNC(=O)c1csc2c1CCC(C)C2 (centres undefined),0%,4%,-14%,1%,-5%
C[C@@H]1CC[C@H]2[C@H](C)[C@H]3CC[C@H]4C5[C@@H](O)CC6=CC(=O)CC[C@]6(C)[C@H]5C[C@H]4C3C(=O)N2C1 (some centres undefined),x,x,1%,x,x
COc1ccc(Cl)cc1C(=O)NNC(=O)c1csc(N2CCOCC2)n1,-1%,3%,x,-16%,-6%
CCn1c(CNC(=O)COc2ccc(C(C)C)cc2)nnc1SCC(=O)Nc1cc(F)ccc1C,-2%,0%,-25%,-17%,-8%
Nc1ncc(Br)cc1N=Cc1ccccc1,21%,3.5µM*,13µM*,3.4µM*,u
COCCn1c(C)cc(C2=NNC(=Nc3ccc(OC)cc3)SC2)c1C,-2%,u,11%,u,-2%
Cc1ccc(NC(=O)CSc2nc(NS(=O)(=O)c3ccccc3)cc(=O)[nH]2)cc1,0%,0%,-12%,-3%,2%
O=C(NNC(=O)c1ccc(Cl)cc1Cl)Nc1ccccc1,1%,-1%,12%,-3%,-1%
COc1cccc(C(=O)N/N=c2\sc3ccccc3n2C)c1,1%,-4%,18%,u,3%
COc1cccc(CNC(=O)N2CCC(CN3CCC(C)CC3)CC2)c1,x,x,x,-1%,x
CCC(=O)C1CCCN(C(=O)CCc2nnc(-c3ccc(C(C)=O)s3)o2)C1 (centres undefined),u,u,x,11µM*,u
COc1ccc2c(c1)CC/C2=N\NC(=O)c1ccccc1,u,u,16µM*,12µM*,u
